Screening data deposited in PubChem by several laboratories.
Sa RN4220 lethal: growth inhibition of S. aureus RN4220, primary screen, OD600; 16 h; inhibition, % (concentration not given with the values); 0.33% of 330,000 active; in the data active means inhibition above about 85%
Mtb hypoxia inh: PubChem AID 1159583; fluorescence inhibition, % (test concentration not listed); 0.1% of 300,000 active; M. tuberculosis hypoxia-regulated fluorescent reporter, fluorescence; in the data active means fluorescence inhibition mostly above about 23%, no sharp cut-off; inactive means mostly below about 17%
VHR inh abs: VHR1 phosphatase inhibitors, primary screen, biochemical, absorbance, uHTS. inhibition, % at 13.3 µM. Dual specificity protein phosphatase 3 (Homo sapiens), P51452. recombinant VHR phosphatase, pNPP absorbance. 0.52% of 290,000 active; in the data active means inhibition above about 50%
Target sequence (P51452 whole entry, looked up): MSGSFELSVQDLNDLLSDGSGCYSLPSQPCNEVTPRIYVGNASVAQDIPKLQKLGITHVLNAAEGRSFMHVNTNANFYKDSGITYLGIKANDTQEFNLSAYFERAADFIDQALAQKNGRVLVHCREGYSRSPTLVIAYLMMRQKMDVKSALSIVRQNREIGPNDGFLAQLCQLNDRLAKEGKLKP
PfHsp40 rescue: rescue of yeast from PfHsp40 toxicity, primary screen, S. cerevisiae, ATP luminescence | S. cerevisiae expressing PfHsp40, growth rescue | growth rescue, % at 12.5 µM | 0.68% of 340,000 active; in the data active means growth rescue above about 28%, passing the limit was not always enough;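 further: yeast W303a lacking pdr1 and pdr3 grown in galactose medium; growth measured after three days at 30 °C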
SSB-PriA inh: inhibitors of Klebsiella pneumoniae PriA binding to SSB C-terminal tail, primary screen, biochemical, AlphaScreen; PriA–SSB C-terminal tail interaction (Klebsiella pneumoniae); AlphaScreen SSBct-PriA binding, biotinylated peptide; inhibition, % at 33 µM; 0.6% of 430,000 active; AID 1272365, 2023; in the data active means inhibition mostly above about 37%, no sharp cut-off; inactive means mostly below about 20%
ugtP null kill: growth inhibition of ugtP-null S. aureus, primary screen, RN4220 ugtP deletion, OD600. growth inhibition, % (no concentration beside the values). 16 h. 0.54% of 330,000 active; in the data active means growth inhibition above about 68%
A number is an active result; . = inactive; / = no result shown; ! = not active in a repeat. In the library only some 1.8% were active in any assay of this set; here they are far more common.

SMILES	Sa RN4220 lethal	Mtb hypoxia inh	VHR inh abs	PfHsp40 rescue	SSB-PriA inh	ugtP null kill
Cc1ccc(CNC(=O)[C@]2(C)CCC[C@@]3(C)C4CC[C@@]5(C)C[C@]4(CCC32)CC5=O)cc1 (some centres not stated)	/	/	/	95.1	.	/
O=C(Nc1cccc(-c2nc3ccccc3s2)c1)c1cccs1	.	.	.	403	.	.
COc1ccccc1NC(=O)c1sc(=S)n(-c2ccc(Cl)cc2)c1N	/	/	/	/	36	/
O=C(NC(=S)Nc1ccc(N2CCOCC2)cc1)c1ccc(Cl)cc1	.	.	.	.	.	87
Cc1ccc(-n2c(Cl)c(Cl)nc(Cl)c2=O)cc1	100	.	.	42	.	100
CN1CCOc2ccc(NS(=O)(=O)c3cccc4cccnc34)cc2C1=O	/	/	/	/	.	/
COCc1cc(=O)n2[nH]cc(-c3ccccc3)c2n1	.	.	.	.	.	.
CC[C@@H](C(=O)N(Cc1ccsc1)C1CC1)c1ccccc1	/	/	/	/	.	/
CCOC(=O)c1sc(NC(=O)c2cccs2)cc1C	.	.	.	.	.	.
COc1ccc(Cn2c(SCc3cc(C)ccc3C)nc3cc(OC)c(OC)cc3c2=N)cc1	.	/	.	.	.	.
O=C(COC(=O)c1cc2ccccc2cc1O)c1ccccc1	.	.	.	.	.	.
COc1ccc(NC(=O)COC(=O)c2ccc([N+](=O)[O-])o2)cc1Cl	.	.	.	.	.	.
O=c1c2ccccc2c(C=Nc2nnc(Cc3ccccc3)s2)c(O)n1-c1ccc(Cl)cn1	/	/	/	/	.	/
O=C(COc1ccc(Cl)cc1Cl)NCCn1ccnc1-c1ccccn1	/	/	/	/	.	/
Cc1cc(C)c2sc(N(CCCN(C)C)C(=O)c3ccc(S(=O)(=O)N(C)C4CCCCC4)cc3)nc2c1	.	38	/	.	40!	.
CCOC(=O)c1c(NC(=S)NCCc2ccccc2)sc2c1CC(C(C)C)OC2 (configuration not stated)	.	.	.	.	.	.
COc1ccccc1NC(=O)Nc1nc(CC(=O)Nc2ccc(N(C)C)cc2)cs1	.	/	/	.	74	.
COc1ccccc1Oc1c(C)oc2cc(OC(=O)N(C)C)ccc2c1=O	.	.	/	93	.	.
O=C(NN=Cc1cccc(F)c1)c1c(O)c2ccccc2[nH]c1=O	99.4	.	/	/	.	100.1
CN1CCN(c2ccc(NC(=S)NC(=O)c3cccc4ccccc34)cc2)CC1	.	.	.	.	.	95.4
CCCCNC(=O)CCCCCn1c(=O)[nH]c2cc(OC)c(OC)cc2c1=O	.	.	.	.	.	.
COc1cccc(CNC(=O)COc2ccc(C(=O)c3ccccc3)cc2)c1	.	.	.	499	.	.
Cc1ccc(S(=O)(=O)N(C(=O)c2ccncc2)c2ccc(OC(=O)c3ccncc3)cc2)cc1	.	.	.	372.5	.	.
Cc1ccc(-n2c(-c3ccc(Br)cc3)c[n+]3c2CCc2ccc4cccnc4c2-3)cc1	99.0	/	.	.	.	.
Cc1nnc(SCC2=C(C(=O)O)N3C(=O)C(NC(=O)COc4ccccc4)C3SC2)s1 (configuration not stated)	100	/	/	.	.	101
SMILES	Sa RN4220 lethal	Mtb hypoxia inh	VHR inh abs	PfHsp40 rescue	SSB-PriA inh	ugtP null kill
COc1ccc2c(c1)OC[C@H]1[C@H]2N2C(=O)c3cc(Br)ccc3NC(=O)[C@@]2(C)[C@H]1c1ccccc1	/	/	/	333	.	/
Cc1ccc(Cn2nnc3c(SCC(=O)Nc4cc(C)on4)ncnc32)cc1	/	/	/	/	.	/
Cc1oncc1C(=O)Nc1cccc(-c2csc(Nc3ccccc3F)n2)c1	/	/	/	/	.	/
Cc1ccc(O)c(C(=O)CC(=O)c2ccc(C(C)(C)C)cc2)c1	99	.	.	.	.	100
COc1ccccc1C1CC(c2c(-c3ccccc3)c3cc(Cl)ccc3[nH]c2=O)=NN1C(=O)C(OC)c1ccccc1 (configuration not stated)	/	/	/	/	.	/
COCC(C)(O)CNC(=O)CCc1ccccc1F (configuration not stated)	/	/	/	/	.	/
O=C(NC(=S)Nc1ccc(S(=O)(=O)N2CCCCC2)cc1)c1ccccc1	.	/	.	.	.	85.9
COc1cc(C(=O)Oc2ccccc2C=NNC(=O)c2ccc(Cl)cc2Cl)cc(OC)c1OC	.	.	/	/	.	.
COC(=O)c1ccc(CSc2ccc(-c3sc(-c4ccc(F)cc4)nc3C)nn2)o1	/	/	/	/	.	/
